Data as given in PubChem BioAssay.
Potency and affinity values are given separately. Active and inactive are the calls of the source. Cut-off not given; nearly all actives show IC50 up to about 0.91 µM.

Target: Calcium-dependent protein kinase 4 (Plasmodium falciparum (isolate 3D7)) (UniProt Q8IBS5)
Assay: PfCDPK4 kinase inhibitors, biochemical, TCAMS library (AID 1159588)
Conditions: recombinant PfCDPK4, Kinase-Glo ATP depletion luminescence

Calcium-dependent protein kinase 4 (Plasmodium falciparum (isolate 3D7)), sequence (Q8IBS5 whole entry, looked up): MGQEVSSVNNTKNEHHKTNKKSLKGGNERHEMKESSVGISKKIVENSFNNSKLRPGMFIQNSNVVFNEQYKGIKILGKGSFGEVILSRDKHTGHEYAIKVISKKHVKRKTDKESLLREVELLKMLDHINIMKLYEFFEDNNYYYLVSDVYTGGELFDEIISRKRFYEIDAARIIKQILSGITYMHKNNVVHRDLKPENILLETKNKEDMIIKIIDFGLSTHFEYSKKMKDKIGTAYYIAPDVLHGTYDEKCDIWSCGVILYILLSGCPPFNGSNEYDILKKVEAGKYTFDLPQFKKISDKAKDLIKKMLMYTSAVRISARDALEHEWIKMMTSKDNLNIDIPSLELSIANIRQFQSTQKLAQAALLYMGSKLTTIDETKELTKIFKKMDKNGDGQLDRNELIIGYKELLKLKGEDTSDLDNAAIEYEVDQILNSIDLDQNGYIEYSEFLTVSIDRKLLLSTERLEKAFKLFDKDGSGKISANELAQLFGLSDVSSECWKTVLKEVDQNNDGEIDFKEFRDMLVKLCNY

outcome, inactive:
CCN(CC)CCCNc1ncc2c(-c3ccc(NC(=O)Nc4cc(C(F)(F)F)ccc4F)cc3)nn(C)c2n1
CC(C)Cc1cn(-c2nc(C(=N)N)cs2)c2cc(Cl)ccc12
Oc1ccc2[nH]c(-c3cccs3)nc2c1CN1CCC(N2CCCC2)CC1
COc1ccc(N2CCN(c3nc(N)c4cc(OC)c(OC)cc4n3)CC2C)cc1 (stereo unspecified)
Oc1c(Cl)cc(-c2ccccc2)cc1CNC1CCCCC1
O=C(Nc1ccc(F)cc1)N1CCCN(c2ccnc3cc(Cl)ccc23)CC1
Nc1cccc(CNCc2ccc(-c3cccc(-c4nc5ccccc5[nH]4)c3)cc2)c1
Cc1nc(Nc2ccc(F)cc2)nc(N2CCc3ccccc3C2C)c1CO (stereo unspecified)
CNCCNC(=O)C1Cc2c([nH]c3c(C)cccc23)C(c2ccc(Cl)c(Cl)c2)N1 (stereo unspecified)
CCCc1cc(NCc2ccncc2)nc(Nc2ccc(F)cc2)n1
CCCCCn1c(Sc2ccc(C#N)c([N+](=O)[O-])c2)nnc1-c1cc(OC)cc(OC)c1
COc1cc(OC)c(NC(=O)COc2ccc(C)cc2)cc1Cl
c1ccc(-c2cc(NCCCCCCCCNc3cc(-c4ccccc4)nc4ccccc34)c3ccccc3n2)cc1
Cn1nccc1C(=O)NCCNCc1ccc(-c2cccc(-c3nc4ccc(F)cc4[nH]3)c2)cc1
COc1cc(C=NNc2nc(Nc3ccccc3)nc(Nc3ccccc3)n2)ccc1OCc1ccccc1[N+](=O)[O-]
O=C(/C=C/c1ccc(Cl)c(Cl)c1)NCCCCCN1CCC(c2cn[nH]c2-c2ccccc2)CC1
